From PubChem BioAssay (Tox21)
Inconclusive results are not listed. Unmarked numbers belong to inactive results. Activity calls are given as the source filed them. Calls come from the whole dose curve; as a rule, active = well fitted cell-killing curve with a large enough effect in the repeat runs; inconclusive = weak or mixed curves, or effect the other way; inactive = no such curve, though single readings can be large or run the other way.

Test: qHTS assay to identify small molecule antagonists of the glucocorticoid receptor (GR) signaling pathway - cell viability counter screen (AID 720693); note: nearly all actives have a fitted effect of over 55% in size
Details: GR-bla HeLa viability, CellTiter-Glo luminescence, 18 h, with 5 nM dexamethasone present; series mostly up to 58.5 µM; viability change, negative = cytotoxic: at the top concentration
Source text: National Center for Advancing Translational Sciences [NCATS]
NIH Chemical Genomics Center [NCGC]
U.S. Environmental Protection Agency [EPA]
National Institutes of Environmental Health Sciences [NIEHS]
National Toxicology Program [NTP]
U.S. Food and Drug Administration [FDA]
The Glucocorticoid receptor (GR) is one of the members of the nuclear receptor family of ligand-dependent transcription factors. GR plays a critical role in carbohydrate, protein and lipid metabolisms and programmed cell death. CellSensor GR-bla HeLa cell line (Invitrogen) contains a beta-lactamase reporter gene under the control of the glucocorticoid response element stably integrated into HeLa cells, a cervical cancer cell line that expresses glucocorticoid receptor. The activation of the reporter gene under culture conditions can be detected by fluorescence intensity. This cell line has been used to screen the Tox21 10K compound library and to identify the compounds that inhibit the GR signaling. The cytotoxicity of the Tox21 compound library against the GR-bla HeLa cell line was tested in parallel by measuring the cell viability using CellTiter-Glo assay in the same wells.
Tox21 Assay Protocol Summary:
The GR-bla HeLa cells were dispensed at 1500 cells/5 ul/well in 1536-well black wall/clear bottom plates using a Multidrop Combi (ThermoFisher Scientific, Waltham, MA) dispenser. After the assay plates were incubated at a 37 C/5% CO2 incubator for 4 hours, 23 nL of compounds dissolved in DMSO, positive controls or DMSO only was transferred to the assay plate by a pintool station (Kalypsys, San Diego, CA), followed by addition of 1 uL of dexamethasone (5 nM, final concentration in the well). The plates were incubated at 37 C for 18 hours. After 1 uL of LiveBLAzerTM B/G FRET substrate was added using a Flying Reagent Dispenser (Aurora Discovery, San Diego, CA), the plates were incubated at room temperature (RT) for 2 hours, and fluorescence intensity was measured by an Envision plate reader (PerkinElmer, Shelton, CT). After measurement of bla assay, 3 ul CellTiter-Glo (Promega, Madison, WI) was added to measure the cytotoxicity and the plates were then incubated at RT for 30 min. The luminescence was measured using a ViewLux (Perkin Elmer) plate reader.
% is set by controls: 0 for no effect and ±100 for the full control effect; potency is the fitted concentration of half-maximal effect.

Structure (SMILES) | viability change, negative = cytotoxic | Potency
Nc1nc(N)nc(Cl)n1 | 4.56% | 
[F][Sn]([c]1ccccc1)([c]1ccccc1)[c]1ccccc1 |  | 0.977 µM (active)
NC(=O)C(Cl)Cl | -1.37% | 
S=C=Nc1ccccc1 | -5.91% [at 78.9 µM] | 
CCOP(=O)(OCC)Oc1cc(C)nc(C(C)C)n1 | -8.91% [at 78.9 µM] | 
c1csc(-c2ccc(-c3cccs3)s2)c1 | 0.298% | 
O=C1C(Cl)=C(Cl)C(=O)C(Cl)=C1Cl |  | 38.9 µM (active)
O.O.O.O.O.O.O.O=S(=O)([O-])[O-].[Co+2] | 2.95% | 
Nc1ccccc1-c1ccccc1 | -3.37% | 
CC(Cc1ccc(O)cc1)NCC(O)c1cc(O)cc(O)c1 (stereo not given) | 20.1% | 
CC(C)N(C(=O)CCl)c1ccccc1 |  | 54.9 µM (active)
Oc1cccc(Cl)c1Cl | -8.54% [at 78.9 µM] | 
CCN(CC)CCc1c[nH]c2ccccc12 | 10.1% [at 78.9 µM] | 
C[C@]12C/C(=C/O)C(=O)C[C@@H]1CC[C@@H]1[C@@H]2CC[C@@]2(C)[C@H]1CC[C@]2(C)O |  | 49.4 µM (active)
COc1ccc2c3c1O[C@H]1[C@H](O)CC[C@H]4[C@@H](C2)N(C)CC[C@@]341 | -9.61% | 
O=C(O)[C@H](O)[C@@H](O)C(=O)O | 12.8% | 
CC[C@]1(O)CC[C@H]2[C@@H]3CCC4=CCCC[C@@H]4[C@H]3CC[C@@]21C |  | 3.01 µM (active)
CCC(C)c1cccc(C(C)CC)c1O (stereo not given) | -10.2% | 
COc1ccc2c(c1OC)C(=O)O[C@@H]2[C@H]1c2cc3c(cc2CCN1C)OCO3 | -21.9% | 
O=[N+]([O-])c1cc(C(F)(F)F)c(Cl)c([N+](=O)[O-])c1Nc1ncc(C(F)(F)F)cc1Cl |  | 21.9 µM (active)

Structure (SMILES) | viability change, negative = cytotoxic | Potency
CNC(C)(C)Cc1ccccc1 | 0.776% [at 27 µM] | 
BrCCCBr | -9.25% [at 78.9 µM] | 
CN1CCc2cc3c(cc2C1O)OCO3 (stereo not given) | 1.15% [at 78.9 µM] | 
CNC(=O)Oc1cc(C)cc(C(C)C)c1 | -11.6% | 
Clc1ccc(C(Cl)(Cl)Cl)cc1Cl | 5.49% | 
[O-][Cl+3]([O-])([O-])O | 9.74% [at 78.9 µM] | 
CC(C)=CCN1CC[C@@]2(C)c3cc(O)ccc3C[C@@H]1[C@@H]2C | -8.93% | 
CCCCCCC[CH2][Sn]([Cl])([Cl])[CH2]CCCCCCC |  | 54.9 µM (active)
FC(F)C(F)(F)OCC(Cn1cncn1)c1ccc(Cl)cc1Cl (stereo not given) | 6.42% | 
CC(C)C(Br)C(=O)NC(N)=O (stereo not given) | 6.17% | 
N#Cc1ccc(N(CC(N)=O)CC(F)(F)F)cc1C(F)(F)F | -1.61% | 
Oc1ccc(Cl)c(Cl)c1 | -0.882% | 
O=[N+]([O-])c1ccc(CCl)cc1 | 11.5% | 
Cc1ccc(C)c2ccccc12 | -7.2% | 
CC1(C)[C@H](/C=C2\CCSC2=O)[C@@H]1C(=O)OCc1coc(Cc2ccccc2)c1 | -4.91% | 
CC(=O)[O-].CC(=O)[O-].O.O.[Zn+2] | 26.9% | 
O=C(Cl)c1ccccc1F | -0.633% | 
O=Cc1ccccc1 |  | inactive
C=C(C)C(=O)[O][Sn]([CH2]CCC)([CH2]CCC)[CH2]CCC |  | 0.776 µM (active)
O=[N+]([O-])c1ccc(Cl)c(Cl)c1Cl | -0.154% | 
